# Data: PubChem BioAssay (NCATS)
# Records with an inconclusive call do not appear. A call without a number means that no potency is given here. Active and inactive are the calls of the source. Calls follow the shape of the dose curve; as a rule, active = well fitted cell-killing curve with a large enough effect; inconclusive = small, poorly fitted or top-dose-only effect, or effect the other way; inactive = no such curve, though single readings can be large or run the other way.
# Experiment: Quantitative High-Throughput drug screen in 47 multiple myeloma cell lines against the NCATS MIPE library collection: MOLP8_DSMZ cell viability assay (AID 1918977); also: nearly all actives have a fitted effect of over 45% in size
# Conditions: MOLP8 myeloma viability, CellTiter-Glo ATP luminescence, 48 h; series mostly up to 45.8 µM
# Text: PI: Beverly A. Mock Ph.D.
# Laboratory of Cancer Biology and Genetics,
# Center for Cancer Research, National Cancer Institute,
# National Institute of Health, Bethesda, Maryland
# Drug resistance and disease progression are common in multiple myeloma (MM) patients, underscoring the need for new therapeutic combinations. […] We hypothesized that effective combinations would reduce MYC expression and enhance p16 activity. […] These preclinical data identify potentially useful drug combinations for evaluation in drug-resistant MM and reveal potential mechanisms of combined drug sensitivity.
# Described herein is the primary MIPE qHTS used to cherrypick compounds. Validated compounds were then further tested for potential synergistic activiy.
# [1] Peat TJ, Gaikwad SM, Dubois W, Gyabaah-Kessie N, Zhang S, Gorjifard S, Phyo Z, Andres M, Hughitt VK, Simpson RM, Miller MA, Girvin AT, Taylor A, Williams D, D'Antonio N, Zhang Y, Rajagopalan A, Flietner E, Wilson K, Zhang X, Shinn P, Klumpp-Thomas C, McKnight C, Itkin Z, Chen L, Kazandijian D, Zhang J, Michalowski AM, Simmons JK, Keats J, Thomas CJ, Mock BA. Drug combinations identified by high-throughput screening promote cell cycle transition and upregulate Smad pathways in myeloma. Cancer Lett. 2023 Aug 1;568:216284. doi: 10.1016/j.canlet.2023.216284. Epub 2023 Jun 24. PMID: 37356470; PMCID: PMC10408729.
# SEQUENCE No. (e.g., 1, 2, 3, etc.); […] (e.g., Cells, Incubation, Reagent, etc.); VALUE and DESCRIPTION.
# 1; Cells; 5 uL; white, solid bottom 1536-well Greiner assay plate.
# 2; Compounds; 23 nL; Kalypsis pin tool (Wako USA) equipped with a 1536-well pin head to transfer to the assay plates.
# 3; Incubation; 48 hours; 37C incubation.
# 4; Reagent;5uL; CellTiter Glo (Promega).
# 5; Detector; 425V; Luminescence; Viewlux PerkinElmer.
# NOTES (numbers refer to Sequence numbers above)
# 1. The cell-based screening methods employed in this study were like those previously published. Briefly, the corresponding myeloma cell lines were screened in 1,536-well plates with 500 cells, 5-uL per well for inhibition of cell viability (assessed by measuring ATP levels with CellTiterGlo).
# 2. NCATS MIPE 4.0 library of approved and investigational drugs were added using the Kalypsis pin tool. Wells treated with DMSO only for 100% viability and media only for 0% viability were used as controls.
# 3. The assay plates were covered and incubated for 48 hours in a 37C, 5% CO2 incubator with controlled humidity.
# 4. After 48 hours, CellTilter-GloTM luminescent substrate mix (Promega) reagent was added to the assay plate and plates we incubated for 5 min at room temperature.
# 5. Signal was measured as median relative luminescence units on a ViewLux (PerkinElmer) multiplate reader.
# [1] Heske CM, Davis MI, Baumgart JT, Wilson K, Gormally MV, Chen L, Zhang X, Ceribelli M, Duveau DY, Guha R, Ferrer M, Arnaldez FI, Ji J, Tran HL, Zhang Y, Mendoza A, Helman LJ, Thomas CJ. Matrix Screen Identifies Synergistic Combination of PARP Inhibitors and Nicotinamide Phosphoribosyltransferase (NAMPT) Inhibitors in Ewing Sarcoma. Clin Cancer Res. 2017 Dec 1;23(23):7301-7311. doi: 10.1158/1078-0432.CCR-17-1121. Epub 2017 Sep 12. PMID: 28899971; PMCID: PMC6636827.
# Potency is read from the fitted curve at half-maximal effect.
row,SMILES,Potency
1,O=c1[nH]c2ccccc2n1CCCN1CCC(n2c(=O)[nH]c3cc(Cl)ccc32)CC1,inactive
2,CNCC(O)c1ccc(O)cc1 (stereo not drawn),inactive
3,Cn1cc(C2=C(c3cn(C4CCN(Cc5ccccn5)CC4)c4ccccc34)C(=O)NC2=O)c2ccccc21,inactive
4,COC[C@@H](NC(C)=O)C(=O)NCc1ccccc1,inactive
5,N[C@@H](Cc1ccc(N(CCCl)CCCl)cc1)C(=O)O,5.9 µM (active)
6,COc1ccc(C(=O)c2c(C)n(CCN3CCOCC3)c3ccccc23)cc1,inactive
7,CN(C)[C@@H]1C(=O)C(C(N)=O)=C(O)[C@@]2(O)C(=O)C3=C(O)c4c(O)cccc4[C@@](C)(O)[C@H]3C[C@@H]12,inactive
8,CN(C)CCc1ccc(O)cc1,inactive
9,CC(C)CC(N(C)C)C1(c2ccc(Cl)cc2)CCC1 (stereo not drawn),inactive
10,C[C@@H]1[C@@H](C(=O)C[C@H]2O[C@@H]3O[C@]4(C)CC[C@@H]5[C@H](C)CC[C@@H]([C@H]2C)[C@@]35OO4)O[C@@H]2O[C@]3(C)CC[C@H]4[C@H](C)CC[C@@H]1[C@@]24OO3,0.526 µM (active)
11,CC1=C2C[C@@H]3[C@@H](CC=C4C[C@@H](O)CC[C@@]43C)[C@@H]2CC[C@]12O[C@H]1C[C@H](C)CN[C@H]1[C@H]2C,inactive
12,C[C@@H]1[C@@H](CC(C[C@H]2O[C@@H]3O[C@]4(C)CC[C@@H]5[C@H](C)CC[C@@H]([C@H]2C)[C@@]35OO4)C[S+](=O)([O-])c2ccc(COC(=O)N(C)C)cc2)O[C@@H]2O[C@]3(C)CC[C@H]4[C@H](C)CC[C@@H]1[C@@]24OO3 (stereo partly drawn),0.187 µM (active)
13,Cn1c(CCCC(=O)O)nc2cc(N(CCCl)CCCl)ccc21,3.32 µM (active)
14,O=P1(NCCCl)OCCCN1CCCl (stereo not drawn),inactive
15,CCCC(C)(COC(N)=O)COC(=O)NC(C)C (stereo not drawn),inactive
16,COC1(CS(=O)c2ccccc2)CCN(CCc2c[nH]c3ccc(F)cc23)CC1 (stereo not drawn),inactive
17,COc1ccc(C(CN(C)C)C2(O)CCCCC2)cc1 (stereo not drawn),inactive
18,COC[C@H]1OC(=O)c2coc3c2[C@@]1(C)C1=C(C3=O)C2CCC(=O)[C@@]2(C)C[C@H]1OC(C)=O (stereo partly drawn),1.32 µM (active)
